This is a sample that favours compounds with a hit; in the whole collection about 4.3% have one here.
HSF1 inhib – HSF1 inhibition; AID 2098; activity change, negative = inhibition, % at 7.5 µM (by protocol); actives 0.77% (n = 300,000); NIH3T3-HGL HSE-luciferase, MG132-induced, luminescence 8 h; hits give low values;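 active = more than half of replicate wells show activity change below -50%, luminescence cut by over half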;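 note: luciferase reports HSF-1 transcriptional activity via heat shock element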
HSF1 activator – increases HSF-1 driven luciferase reporter signal. NIH3T3-HGL HSF-1 luciferase reporter, MG132, 8 h; 100% = twice DMSO control signal. activation, % at 9 µM. actives 1.7% (n = 300,000);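 active = mean replicate activation of at least 50% with a set share of replicates each reaching 50%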
esBAF inh – inhibitors of esBAF chromatin remodeling in mouse ES cells; Bmi1-luciferase knock-in reporter, 24 h; 100% = twice the neutral-well signal; reporter increase, % at 12.5 µM; actives 2% (n = 350,000); AID 602393; in the data active = activation above about 40%;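 note: a rise in the Bmi1 reporter signal indicates esBAF inhibition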
SMARCA2 activ – SMARCA2 function activation, primary screen | MG213 cells, MMTV-luciferase reporter, dexamethasone, overnight | activation, % at 9.1 µM | actives 1% (n = 370,000) | AID 652017; in the data active = activation above about 7.8%
MITF act – activators of MITF-driven TRPM1 promoter activity in SK-MEL-5 cells | actives 0.75% (n = 300,000) | SK-MEL-5 TRPM1-promoter luciferase, 24 h; % of positive control, neutral wells = 0 | activation, % at 12.5 µM;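 active = mean activation of at least 80% with every replicate also reaching 80%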
Wnt bcat act – Wnt/beta-catenin pathway activation. Wnt/beta-catenin reporter cell assay, activator, plate reader. AID 743398. actives 1.2% (n = 300,000). activation, % at 9.35 µM; in the data active = activation above about 30%, passing the limit was not always enough
Of the large screens only hits and unclear results are named; the others gave an inactive call.

CC(C)NC(=O)N(C)C[C@@H]1Oc2cc(-c3ccccc3F)ccc2S(=O)(=O)N([C@@H](C)CO)C[C@@H]1C	none (no result: HSF1 inhib, HSF1 activator, SMARCA2 activ, MITF act, Wnt bcat act)
COc1ccc(NC(=O)c2cc(C(C)C)on2)c(OC)c1	esBAF inh 50
COc1cc(/C=C(\C#N)C(=O)Nc2cccc(C(=O)O)c2)ccc1OCc1ccc(F)cc1	HSF1 activator 77
COC(=O)C(COC(=O)c1c(F)cccc1F)NC(=O)c1c(F)cccc1F (stereo not given)	none
O=C(Nc1ncccc1O)c1ccc(OCC2CCCO2)cc1 (stereo not given)	none
COC(=O)c1ccc(OS(=O)(=O)N(C)C)cc1	esBAF inh 48.8
COc1ccccc1Nc1ncnc2c1cnn2-c1cccc(C)c1	esBAF inh inconclusive, Wnt bcat act 35.4 (no result: MITF act)
CCCOC1CCCN(C(=O)c2cc(COc3c(F)cccc3F)on2)C1 (stereo not given)	HSF1 activator 58, esBAF inh 89
COC(=O)C[C@H]1CC[C@H]2[C@@H](COC[C@@H](O)CN2C(=O)Nc2cccc(F)c2)O1	esBAF inh 49.8 (no result: HSF1 inhib, HSF1 activator, SMARCA2 activ, MITF act, Wnt bcat act)
CCC(=O)c1ccc(OCc2ccc(C#N)cc2)cc1	none (no result: esBAF inh)
COc1ccc(NC(=O)Nc2ccc3c(c2)CC(=O)N([C@@H](C)CO)C[C@H](C)[C@@H](CN(C)C(=O)Nc2ccc4c(c2)OCO4)O3)cc1	none (no result: HSF1 inhib, HSF1 activator, SMARCA2 activ, MITF act, Wnt bcat act)
CCOC(=O)Nc1ccc2c(c1)Sc1ccccc1N2C(=O)CCN1CCOCC1	HSF1 activator 63 (no result: Wnt bcat act)
N#C/C(=C\c1ccc(N2CCOCC2)cc1)c1ccccc1	MITF act 143, Wnt bcat act 33
O=C(C[C@@H]1CC[C@H]2[C@@H](COC[C@@H](O)CN2C(=O)c2ccncc2)O1)NCc1cccc(F)c1	none (no result: HSF1 inhib, HSF1 activator, SMARCA2 activ, MITF act, Wnt bcat act)
CC(C)NC(=O)N(C)C[C@@H]1OCCCC[C@H](C)Oc2ccc(NC(=O)Nc3ccc4c(c3)OCO4)cc2C(=O)N([C@H](C)CO)C[C@@H]1C	esBAF inh 48 (no result: HSF1 inhib, HSF1 activator, SMARCA2 activ, MITF act, Wnt bcat act)
COc1ccc([C@H]2Cc3cc(O)cc(O)c3C(=O)O2)cc1O	Wnt bcat act 41.1 (no result: HSF1 inhib, HSF1 activator)
COCC(=O)N1C[C@H](C)[C@H](OC)CN(C)C(=O)c2cc(NC(=O)c3ccccc3)ccc2OC[C@@H]1C	none (no result: HSF1 inhib, HSF1 activator, SMARCA2 activ, MITF act, Wnt bcat act)
Cc1ccc(NC(=O)CCC(=O)c2cccs2)cc1	Wnt bcat act 41 (no result: MITF act)
COc1ccc(S(=O)(=O)Nc2ccc3c(c2)C(=O)N([C@H](C)CO)C[C@H](C)[C@@H](CN(C)Cc2ccc4c(c2)OCO4)OCCCC[C@@H](C)O3)cc1	none (no result: HSF1 inhib, HSF1 activator, SMARCA2 activ, MITF act, Wnt bcat act)
NS(=O)(=O)c1ccc2nc(NC(=O)CS(=O)(=O)c3ccccc3)sc2c1	none
COc1ccc(-c2cc3ccc(OC)cc3cn2)cc1	none (no result: HSF1 inhib, HSF1 activator)
CC(C)CC1C(C#N)=C(N)Oc2n[nH]c(-c3cccs3)c21 (stereo not given)	Wnt bcat act 37 (no result: MITF act)
CCc1ccc(NC(=O)Nc2ccon2)cc1	esBAF inh 44.0
CC1(C)CCC(=O)N2CC[C@H]3C[C@H](OC(=O)Nc4ccccc4)C[C@@H]1[C@H]32	none
Cc1ccc(NC(=O)Cc2nc(CSc3nnc(-c4ccc5c(c4)OCO5)o3)cs2)cc1	esBAF inh 51 (no result: MITF act)
COc1cc(OC)cc(-c2nc3cc(C)ccc3o2)c1	HSF1 activator inconclusive, esBAF inh 45, Wnt bcat act 57
Cc1nn(C(=O)CNC(=O)c2ccccc2)c(C)c1C	none (no result: esBAF inh)
CC[n+]1c(C)cc2c(sc3ccccc32)c1C	none (no result: HSF1 inhib, HSF1 activator, esBAF inh)
CC(C)C#Cc1cnc2c(c1)C(=O)N([C@@H](C)CO)C[C@@H](C)[C@H](CN(C)C(=O)Nc1ccc(F)cc1)O2	none (no result: HSF1 inhib, HSF1 activator, SMARCA2 activ, MITF act, Wnt bcat act)
O=C(NC(=S)Nc1cccnc1)c1cccs1	none
O=C(CSc1nc2ccccc2c(=O)[nH]1)NCc1ccc(Cl)cc1	none
O=C1CC(c2ccc(Cl)c([N+](=O)[O-])c2)c2ccc3ccccc3c2N1 (stereo not given)	HSF1 inhib -65 (no result: esBAF inh, Wnt bcat act)
C[C@@H]1CCCCO[C@@H](CN(C)C(=O)Nc2ccc3c(c2)OCO3)[C@H](C)CN([C@@H](C)CO)C(=O)c2cc(NC(=O)Nc3ccc(F)cc3)ccc2O1	none (no result: HSF1 inhib, HSF1 activator, SMARCA2 activ, MITF act, Wnt bcat act)
Cc1ccc(NC2c3ncccc3C(=O)N2C2CCCCC2)cc1C (stereo not given)	none (no result: Wnt bcat act)
CCCCSC1=C(C#N)C(c2ccccc2C)CC(=O)N1 (stereo not given)	HSF1 inhib -58.9 (no result: MITF act)
CC(c1nccs1)N(C)C(=O)c1cn(Cc2cccc3ccccc23)nn1 (stereo not given)	esBAF inh 48
O=C(C[C@@H]1C=C[C@@H](NC(=O)CN2CCOCC2)[C@H](CO)O1)NCc1cccc(F)c1	none (no result: HSF1 inhib, HSF1 activator, SMARCA2 activ, MITF act, Wnt bcat act)
COc1cccc(/C=N/Nc2ccc(Cl)nn2)c1OC	none (no result: esBAF inh, MITF act)

High-throughput results as filed in PubChem BioAssay.
